Hits are enriched below; roughly 3.7% of the tested compounds scored in any of these assays.
Nrf2 activator = qHTS of Nrf2 Activators | AREc32 ARE-luciferase reporter (MCF7-derived line), luminescence, 24 h | Potency, µM (highest dose often 46.1 µM), for the others: at the top dose activation, hits mostly activators | hit rate 0.31% among 410,000 | AID 624171, 2012; also: potency is read from the fitted curve at half-maximal effect; % of control where 0% means no effect; nearly all actives have a fitted effect of over 65% in size
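ARE activation measured as luciferase luminescence (Steady-Glo, 30 min RT) in AREc32_Fluc cells after 24 hr compound exposure at 37 deg C, 5% CO2; cells seeded overnight at 1000/well in OPTI-MEM, 5% FBS.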
miR-21 reporter = qHTS Assay for Modulators of miRNAs and/orActivators of miR-21. Potency, µM (top dose mostly 38.3 µM), for inactives: at the highest dose activity change, positive = activation, usual class: activators. AID 2288, 2010. 340,000 tested, under 10 active. HeLa miR-21 FLuc reporter, luciferase, 48 h;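 also: % of control where 0% means no effect; miR-21 action dims this reporter so a rising signal means less miR-21 action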
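Compounds were titrated across several concentrations (up to approximately 40 uM) and incubated 48 hours with HeLa miR-21-FLuc reporter cells (miR-21 target sequence downstream of FLuc, endogenous miR-21). Readout was firefly luciferase luminescence after lytic detection reagent.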
A549 viability = Nrf2 qHTS screen for inhibitors: counterscreen for cytotoxicity. AID 504648, 2011. A549 ARE-Fluc cells, CellTiter-Fluor viability, 18-24 h. hit rate 0.16% among 390,000. Potency, µM (titrated, usually from 46 µM), without a hit: at the highest dose activity change, negative = cytotoxicity, most hits filed as inhibitors; also: potency is read from the fitted curve at half-maximal effect; % is scaled to controls: 0 for no effect and ±100 for the full control effect
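A549 ARE-Fluc cells in 5% FBS OPTI-MEM, 5000 cells/well, rested 2 h then exposed to compounds in concentration-response for 18-24 h at 37 °C. Viability by CellTiter-Fluor fluorescence (Ex 405/Em 525) after 30 min; luciferase luminescence (BugLite, 15 min, RT) read afterwards.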
IL-2 act = qHTS of IL-2 Activators; activation, % (series mostly up to about 46 µM); hit rate 0.065% among 360,000; AID 652025, 2013; IL-2 activation reporter assay, cell-based qHTS; stimulated with anti-CD3/CD4/CD28 beads; in transgenic mouse T cells; in the data active = activation above about 50%; inconclusive = mostly about 30% to 49%; also: 0% is about no effect
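EGFP and DsRed fluorescence is measured by plate cytometry in unstimulated transgenic mouse T cells exposed to compound for 60 minutes, then stimulated 18 hours at 37 degrees C with anti-CD3/anti-CD4 beads plus anti-CD28.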
Nrf2 inh = Nrf2 qHTS screen for inhibitors; A549 ARE-Fluc reporter, luciferase luminescence, 18-24 h; Potency, µM (highest dose often 46 µM), inactives show top-dose activity change, negative = inhibition, hits mostly inhibitors; hit rate 2.1% among 360,000; also: potency is read from the fitted curve at half-maximal effect; % is scaled to controls: 0 for no effect and ±100 for the full control effect; nearly all actives have a fitted effect of over 60% in size
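A549 ARE_Fluc cells, 5000/well, 5% FBS OPTI-MEM; compounds in dose-response, 18-24 h at 37 °C/5% CO2; CellTiter-Fluor viability read (Ex 405/Em 525), then BugLite luciferase luminescence = Nrf2 activity.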
ClpP mod = qHTS Assay for Activators of ClpP; ATP-dependent Clp protease proteolytic subunit (Bacillus subtilis (strain 168)), P80244; purified B. subtilis ClpP, FRET peptide cleavage, 20 min; Potency, µM (doses to about 57.5 µM), inactives show at the top dose activity change, negative = active; hit rate 1.9% among 340,000; AID 651965, 2013; active = well fitted falling curve with a large enough effect; inconclusive = small, poorly fitted or top-dose-only effect; inactive = no such curve, though single readings can be large or run the other way; also: potency is read from the fitted curve at half-maximal effect; the source files actives as falling curves though it sought activators and does not explain the sign; nearly all actives have a fitted effect of over 65% in size
Target sequence (P80244 whole entry, looked up): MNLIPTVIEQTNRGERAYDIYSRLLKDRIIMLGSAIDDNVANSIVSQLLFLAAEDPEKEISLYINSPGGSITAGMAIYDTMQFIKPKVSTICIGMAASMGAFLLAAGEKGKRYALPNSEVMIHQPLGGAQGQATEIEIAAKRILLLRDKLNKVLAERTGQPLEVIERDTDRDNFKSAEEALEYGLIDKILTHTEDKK
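Buffer: 100 mM Tris/HCl pH8, 100 mM KCl, 0.05% low protease BSA, 2.5% glycerol, 0.01% Tween-20. ClpP 10 microg/mL final; 20 min RT; delta FRET normalized to ADEP and DMSO controls.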
Numbers without * were called inactive; ? = inconclusive; . = no result shown; [ ] = dose if it differs, or a comment. Unless noted, calls follow the shape of the dose curve; as a rule, active = well fitted curve in the direction sought with a large enough effect; inconclusive = small, poorly fitted or top-dose-only effect, or another doubt; inactive = no such curve, though single readings can be large; an effect the other way counts as inactive or inconclusive.

SMILES	Nrf2 activator	miR-21 reporter	A549 viability	IL-2 act	Nrf2 inh	ClpP mod
Cc1nccc(-c2sc(-c3cccs3)nc2C)n1	13µM*	-47%	-12%	-1	7%	4%
O=c1oc2c(F)cc(F)cc2cc1S(=O)(=O)c1ccc(F)cc1	10µM*	-2%	?	.	-10%	22µM*
N#Cc1ccccc1Oc1ccc(S(=O)(=O)N2CCCCC2)cn1	-1%	.	-2%	-2	24%	1%
Cn1nc(-c2ccc(C(=O)Nc3ccc(F)cc3)cc2)c2ccccc2c1=O	3%	-1%	-4%	0	18µM*	-21%
O=C(NCCC1=CCCCC1)c1ccc(Cl)c(S(=O)(=O)N2CCCCC2)c1	0%	12%	3%	-5	15µM*	-5%
COc1cc2c(cc1OC)C(c1cc(-c3cc(Cl)ccc3Cl)oc1C)=NCC2	.	.	.	.	.	-10%
CCOC(=O)C(=CNc1ccc(N2CCCCC2)c(S(=O)(=O)Nc2ccccc2OC)c1)C(=O)OCC	0%	.	-2%	-4	-3%	18µM*
CCN1C=C(C(=O)OC)C(c2cccc(C)c2)C(C(=O)OC)=C1	0%	-5%	23%	0	12%	6.3µM*
O=C(Cn1nc(C(F)(F)F)c2c1CCC2)Nc1ccc(Cl)cc1	-1%	15%	4%	.	?	-1%
CC(/C=N/NC(=O)c1cc(-c2ccncc2)nc2ccccc12)=C\c1ccco1	?	22%	18µM*	-1	-79%	-3%
COc1ccc(CCNc2nc(-c3ccncc3)cs2)cc1OC	1%	7%	7%	-2	-30%	-4%
COc1cc(OC)c(/C=C/c2ccncn2)c(OC)c1	.	.	.	.	.	-11%
COc1ccc(CCNC(=O)C(=O)NCC(c2cccs2)S(=O)(=O)c2ccc(C)cc2)cc1 (centres undefined)	3%	13%	-1%	.	.	0%
c1ccc(C(Cc2nc(-c3ccncc3)no2)c2ccccc2)cc1	3%	15%	-15%	-3	8.2µM*	-1%
CCN1C(C(=O)c2ccccc2)=C(OC(=O)c2ccc(Cl)cc2)c2ccccc2S1(=O)=O	-1%	?	?	.	21µM*	0%
CCc1ccc(CNC(=O)C2CCN(C(=O)N3CC(CC)Oc4ccc(C)cc43)CC2)cc1 (centres undefined)	-1%	-1%	2%	.	5%	0%
Cc1ccccc1NC(=O)COc1ccccc1C(=O)Nc1ccccc1	.	.	.	.	.	-25%
O=S1(=O)N=C(Oc2ccccc2Cl)c2ccccc21	.	.	0%[65.3 µM]	.	8%[65.3 µM]	.
O=C(CSc1cn(CCNC(=O)c2cccc(C(F)(F)F)c2)c2ccccc12)Nc1ccc2c(c1)OCCO2	-1%	?	?	.	16µM*	-1%
COc1ccc(-c2nc3c(c(SCC(=O)Nc4cccc(O)c4)n2)Cc2c(CO)cnc(C)c2O3)cc1	5%	-11%	10%	8	-1%	-5%
COc1ccc(CNc2ncnc3c2c(-c2ccccc2)cn3-c2ccccc2)cc1	7%	12%	1%	.	.	25µM*
O=C(CSc1nc(=O)n(Cc2ccccn2)c2c1CCC2)Nc1ccccc1	3%	-1%	1%	.	26µM*	-3%
Cc1ccc(CNc2ncnc3c2c(-c2ccccc2)cn3-c2ccccc2)cc1	7%	10%	6%	.	.	28µM*
O=C(Nc1ccc(F)cc1)c1nn(-c2ccccc2)c(=O)cc1Cl	-2%	?	?	0	18µM*	.
COCCn1c(SCC(=O)Nc2cccc(S(N)(=O)=O)c2)nc2cc(Cl)ccc2c1=O	0%	5%	-10%	-1	-20%	.
Cc1ccc(N2CC(C(=O)Nc3nccs3)CC2=O)cc1Cl (centres undefined)	-2%	16%	16µM*	2	?	1%
CCN1C(C(=O)c2ccccc2)=C(OC(=O)COc2ccc(OC)cc2)c2ccccc2S1(=O)=O	-1%	?	?	.	?	2%

Screens from PubChem BioAssay.
